In PubChem BioAssay (NCI):
This is part of a sample that, as a whole, favours compounds with a hit. Of some 83,000 tested, about 20% had one in any assay.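 Method: cells in 96-well plates; compound added at one concentration; 48 h incubation; percent growth measured; values under 10 scored active.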 Active and inactive are the calls of the source.

Columns and labels:
Assay in all cases: NCI-60 one-dose screen, 48 h (100 = growth as untreated, 0 = no growth, -100 = all killed)
Conditions in all cases: 10 µM unless noted
NCI-H23 lung = tested on: NCI-H23 lung
NCI-H322M lung = tested on: NCI-H322M lung
HOP-62 NSCLC = tested on: HOP-62 NSCLC
NCI-H460 lung = tested on: NCI-H460 lung
NCI-H522 lung = tested on: NCI-H522 lung
786-0 renal = tested on: 786-0 renal
COLO 205 colon = tested on: COLO 205 colon
K-562 leukemia = tested on: K-562 leukemia
MALME-3M melanoma = tested on: MALME-3M melanoma
MDA-MB-231 breast = tested on: MDA-MB-231 breast
SF-268 CNS = tested on: SF-268 CNS
SF-295 CNS = tested on: SF-295 CNS
SF-539 CNS = tested on: SF-539 CNS
UACC-257 melanoma = tested on: UACC-257 melanoma
M14 melanoma = tested on: M14 melanoma
HCT-15 colon = tested on: HCT-15 colon
A549/ATCC NSCLC = tested on: A549/ATCC NSCLC
DU-145 prostate = tested on: DU-145 prostate
RXF 393 renal = tested on: RXF 393 renal
NCI-H226 lung = tested on: NCI-H226 lung

Measured: growth

COc1ccc(C(=O)COc2cccc(/C=C3\Oc4ccc5ccccc5c4C3=O)c2)cc1
active: NCI-H522 lung -0.888% | SF-539 CNS -50%
inactive: NCI-H23 lung 10.3% | NCI-H322M lung 106% | HOP-62 NSCLC 89.8% | NCI-H460 lung 100% | 786-0 renal 100% | COLO 205 colon 77.3% | K-562 leukemia 81.4% | MALME-3M melanoma 17.2% | MDA-MB-231 breast 79.3% | SF-268 CNS 83.7% | SF-295 CNS 119% | UACC-257 melanoma 95.7% | M14 melanoma 49.2% | HCT-15 colon 43.7%

O=C(CCc1nnc(Cn2ccnc2)o1)c1nc2ccccc2[nH]1
inactive: NCI-H23 lung 102% | NCI-H322M lung 92.9% | HOP-62 NSCLC 102% | NCI-H460 lung 116% | NCI-H522 lung 98.4% | A549/ATCC NSCLC 103% | 786-0 renal 105% | COLO 205 colon 119% | DU-145 prostate 108% | K-562 leukemia 101% | MALME-3M melanoma 77.8% | MDA-MB-231 breast 89.7% | RXF 393 renal 124% | SF-268 CNS 111% | SF-295 CNS 111% | SF-539 CNS 100% | UACC-257 melanoma 114% | M14 melanoma 105% | HCT-15 colon 100%

CC(C)[C@]12O[C@H]1[C@@H]1O[C@]13[C@]1(O[C@H]1C[C@H]1C4=C(CC[C@@]13C)C(=O)OC4)[C@@H]2OC(=O)CN(C)C
active: NCI-H23 lung -19.4% | NCI-H322M lung -7.07% | NCI-H460 lung 0.675% | NCI-H522 lung -41.8% | DU-145 prostate 3.28% | MALME-3M melanoma -45.2% | RXF 393 renal -61.9% | SF-268 CNS -10.2% | SF-295 CNS -27.6% | SF-539 CNS -23% | UACC-257 melanoma -2.52% | M14 melanoma -74.2%
inactive: HOP-62 NSCLC 19.2% | A549/ATCC NSCLC 18.4% | 786-0 renal 12.9% | MDA-MB-231 breast 27.8%

CCN1CCN(c2cc(-c3cn[nH]c3-c3cc(C)cc(OC)c3)nc(-c3cccnc3)n2)CC1
inactive: NCI-H23 lung 93.9% | NCI-H322M lung 67.5% | HOP-62 NSCLC 101% | NCI-H460 lung 88.9% | NCI-H522 lung 75.6% | A549/ATCC NSCLC 82.3% | 786-0 renal 58.1% | COLO 205 colon 51.3% | DU-145 prostate 75% | K-562 leukemia 21.9% | MALME-3M melanoma 91.9% | MDA-MB-231 breast 58.6% | RXF 393 renal 61.2% | SF-268 CNS 87.3% | SF-295 CNS 99.9% | SF-539 CNS 83% | UACC-257 melanoma 84.8% | M14 melanoma 83.1% | HCT-15 colon 19.2%

CCN(CC)CCCNCCCNc1cc(OC)cc2cccnc12
inactive: NCI-H23 lung 94.2% | NCI-H322M lung 81% | HOP-62 NSCLC 92.3% | NCI-H460 lung 103% | NCI-H522 lung 93.1% | A549/ATCC NSCLC 92.4% | 786-0 renal 94.4% | DU-145 prostate 104% | K-562 leukemia 89.9% | MALME-3M melanoma 108% | RXF 393 renal 70.6% | SF-268 CNS 90.3% | SF-295 CNS 99.2% | SF-539 CNS 84.6% | UACC-257 melanoma 107% | M14 melanoma 102% | HCT-15 colon 83.9%

Cc1nc2cc(NC(=O)CN3CCN(CCN4C(=O)c5cccc6cccc(c56)C4=O)CC3)ccc2s1
inactive: NCI-H23 lung 60.9% | NCI-H322M lung 69.3% | HOP-62 NSCLC 60% | NCI-H460 lung 26.5% | NCI-H522 lung 53.2% | A549/ATCC NSCLC 37.6% | 786-0 renal 51.4% | DU-145 prostate 56.8% | MALME-3M melanoma 70.6% | MDA-MB-231 breast 72.2% | RXF 393 renal 47.8% | SF-268 CNS 46.2% | SF-295 CNS 48.3% | SF-539 CNS 59.4% | UACC-257 melanoma 76.8% | M14 melanoma 89% | HCT-15 colon 45%

Cc1nc2c(O)cccc2cc1CO
inactive: NCI-H226 lung 114% | NCI-H322M lung 165% | HOP-62 NSCLC 106% | NCI-H460 lung 103% | A549/ATCC NSCLC 109% | 786-0 renal 96.3% | COLO 205 colon 142% | DU-145 prostate 113% | K-562 leukemia 82.8% | MALME-3M melanoma 178% | MDA-MB-231 breast 110% | RXF 393 renal 136% | SF-268 CNS 99.8% | SF-295 CNS 106% | SF-539 CNS 93.5% | UACC-257 melanoma 116% | M14 melanoma 110% | HCT-15 colon 109%

Cn1cc(-c2nc(-c3c[nH]c4ncccc34)cs2)c2cccnc21
inactive: NCI-H226 lung 70% | NCI-H322M lung 64.3% | HOP-62 NSCLC 68.2% | NCI-H460 lung 46.6% | NCI-H522 lung 46.5% | A549/ATCC NSCLC 69.6% | 786-0 renal 60.6% | MALME-3M melanoma 84.8% | MDA-MB-231 breast 47.6% | RXF 393 renal 54.6% | SF-268 CNS 91.5% | SF-295 CNS 71.1% | SF-539 CNS 69.1% | UACC-257 melanoma 105% | M14 melanoma 42.5% | HCT-15 colon 43.6%

O=C(NCCCO)c1cc(Cl)ccc1O
inactive: NCI-H322M lung 83.6% | HOP-62 NSCLC 36.3% | A549/ATCC NSCLC 38.5% | 786-0 renal 49.5% | COLO 205 colon 25% | DU-145 prostate 36.1% | K-562 leukemia 11.1% | MDA-MB-231 breast 28.2% | RXF 393 renal 40.7% | SF-268 CNS 28.4% | SF-539 CNS 45% | UACC-257 melanoma 16.4% | M14 melanoma 30.3% | HCT-15 colon 77.5%
active: NCI-H460 lung 9.74% | NCI-H522 lung -1.53% | MALME-3M melanoma 0.89%
